Records with an inconclusive call do not appear. A call without a number means that no potency is given here. Activity calls are given as the source filed them. Calls come from the whole dose curve; as a rule, active = well fitted inhibition curve with a large enough effect; inconclusive = small, poorly fitted or top-dose-only effect; inactive = no such curve, though single readings can be large or run the other way.
target: Retinaldehyde dehydrogenase 3 (Homo sapiens) (UniProt P47895); assay: qHTS for Inhibitors of the Aldehyde Dehydrogenase Family (ALDH1A3) Confirmatory screens (AID 2061311); conditions: ALDH inhibition qHTS; series mostly up to 46 µM; note: nearly all actives have a fitted effect of over 60% in size
Potency is the fitted concentration of half-maximal effect.

Row | Structure (SMILES) | Potency
1 | CCOc1ccc(NC(=O)NCCCN2CCN(c3ccc(OC)cc3)CC2)cc1 | inactive
2 | O=S(=O)(Nc1nc2ccccc2s1)c1ccc(NCc2ccc(Br)cc2O)cc1 | 14.2 µM (active)
3 | N#Cc1cccc(C(=O)Nc2ccc([C@H]3OCC(=O)N(C4CCOCC4)[C@@H]3CO)cc2)c1 | inactive
4 | CCc1nn(-c2ccc(OC)cc2)c(Oc2ccccc2F)c1CCC(=O)NC(C)C | inactive
5 | COc1cc(F)ccc1-c1cnc2n[nH]c(-c3sccc3C)c2n1 | inactive
6 | COc1ccc(OC)c(-c2cc(-c3cccs3)nc3c(C)noc23)c1 | 12.6 µM (active)
7 | COc1cc(CNC(=O)c2ccc(NC(=O)N3CCCCc4ccccc43)cc2)cc(OC)c1OC | inactive
8 | COc1ccc(-c2ccccc2C(=O)NCc2ccccn2)nn1 | inactive
9 | COc1ccccc1-c1cnc2n[nH]c(-c3ccccc3C)c2n1 | inactive
10 | CCc1nn2c(=O)c(S(=O)(=O)Nc3cccc(F)c3)c(C)nc2s1 | inactive
11 | COc1ccc(Cl)cc1NC(=O)c1cc2nc(-c3ccc(C)cc3)cc(C(F)(F)F)n2n1 | inactive
12 | Cc1ccc(NC(=O)CSc2nc3ncccc3[nH]2)cc1F | inactive
13 | O=C1Cc2cc(S(=O)(=O)N3CCN(c4ccccc4)CC3)ccc2N1 | inactive
14 | COc1ccc(C2(C(=O)NCc3ccccc3)CCOCC2)cc1 | inactive
15 | Cn1ncc2c(C(=O)NCc3ccc(F)cc3)cc(-c3ccc(F)cc3)nc21 | inactive
16 | COc1ccc(N2CCN(C(=O)CS(=O)(=O)c3cccc4nsnc34)CC2)cc1 | inactive
17 | Cc1cc(Br)ccc1NC(=O)CCNS(=O)(=O)c1cccc2nonc12 | inactive
18 | O=C(CSc1nc(-c2cccs2)nc2cc(=O)[nH]n12)Nc1cccc(C(F)(F)F)c1 | inactive
19 | CCOc1ccc(NC(=O)C(=O)NCCc2ccccc2)cc1 | inactive
20 | Cc1noc(C)c1-c1cnc(Nc2ccc(F)c(Cl)c2)c2c1CCO2 | 31.6 µM (active)

Row | Structure (SMILES) | Potency
21 | O=C(O)c1ccc(Cn2c(SCc3ccc(F)cc3)nc3ccncc32)cc1 | inactive
22 | COc1ccc(CC(=O)Nc2ccc([C@H]3OCC(=O)N(Cc4ccccc4)[C@@H]3CO)cc2)cc1 | inactive
23 | Cc1cc2nc3n(c(=O)c2n1CC(=O)Nc1ccc(Br)cc1F)CCC3 | inactive
24 | N#Cc1ccccc1NC(=O)Cn1cnc2onc(-c3cccc(F)c3)c2c1=O | inactive
25 | Fc1cccc(Cc2noc(-c3nc(-c4ccc5c(c4)OCO5)no3)n2)c1 | inactive
26 | O=[S+]([O-])(c1ccccc1)c1nnn2c1nc(N1CCC(F)CC1)c1ccccc12 | inactive
27 | Fc1cccc(Cc2noc(-c3nc(-c4ccccc4)no3)n2)c1 | inactive
28 | CNC(=O)c1cccc(-c2ccc(C(C)(C)C#N)cc2)n1 | 8.91 µM (active)
29 | COCCNC(=O)c1cc(-c2ccc(OC)cc2)nc2c1c(C)nn2-c1ccccc1 | 25.1 µM (active)
30 | CCCOc1ccc(C(=O)Nc2ccc(NC(=O)c3cccc(Cl)c3)cc2)cc1 | inactive
31 | CCOc1cccc(CNC(=O)c2ccc(N3CCCC3)c(NC(=O)NCc3ccccc3)c2)c1 | inactive
32 | CCOc1ccc(NC(=O)N2CCC(CC(=O)NCc3ccccc3)C2)cc1 (stereo not given) | inactive
33 | O=C(CSc1nc2c(cnn2-c2ccc(F)cc2)c(=O)[nH]1)Nc1ccc(Br)cc1 | inactive
34 | Cc1ccc([S+](=O)([O-])c2nnn3c2nc(N2CCC(F)CC2)c2ccccc23)cc1 | inactive
35 | CC(=O)NC(c1ccco1)c1cc(Cl)c2ccccc2c1O (stereo not given) | 11.3 µM (active)
36 | Cc1nonc1OCCn1cc(-c2ccc(CO)o2)nn1 | inactive
37 | c1cnc(-c2noc(-c3nc(-c4ccc5c(c4)OCO5)no3)n2)cn1 | inactive
38 | Cc1ccc(-n2c(=O)c3c(cnn3C)n(CC(=O)Nc3cccc(Cl)c3)c2=O)cc1 | inactive
39 | COc1ccc(-c2nnc3ccc(NCCc4ccccc4)nn23)nc1 | 20 µM (active)
40 | OCc1ccc(-c2ccc3nnc(-c4ccccn4)n3n2)cc1 | inactive

From PubChem BioAssay (NCATS)
